Drawing on PubChem BioAssay AID602376 (Johns Hopkins Ion Channel Center, 2012), this text covers outcome for 40 compounds.

Potency and affinity values are given separately. Inconclusive results are not listed. Entries that show only a call come without a potency. Calls of active or inactive are those of the source.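 The calls were made as follows: active = raises choline transporter activity at one or more tested doses and gives a fitted dose-response curve; inconclusive = no clear call, values can overlap the other calls; inactive = no choline transporter activation at any dose, or no curve.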

This experiment concerns the target High affinity choline transporter 1 (Homo sapiens) (UniProt Q9GZV3). As to the kind of experiment: human choline transporter potentiators, potency – cell-based, 10-point CRC, membrane potential dye, dose response (AID 602376).

High affinity choline transporter 1 (Homo sapiens), sequence (Q9GZV3 whole entry, looked up): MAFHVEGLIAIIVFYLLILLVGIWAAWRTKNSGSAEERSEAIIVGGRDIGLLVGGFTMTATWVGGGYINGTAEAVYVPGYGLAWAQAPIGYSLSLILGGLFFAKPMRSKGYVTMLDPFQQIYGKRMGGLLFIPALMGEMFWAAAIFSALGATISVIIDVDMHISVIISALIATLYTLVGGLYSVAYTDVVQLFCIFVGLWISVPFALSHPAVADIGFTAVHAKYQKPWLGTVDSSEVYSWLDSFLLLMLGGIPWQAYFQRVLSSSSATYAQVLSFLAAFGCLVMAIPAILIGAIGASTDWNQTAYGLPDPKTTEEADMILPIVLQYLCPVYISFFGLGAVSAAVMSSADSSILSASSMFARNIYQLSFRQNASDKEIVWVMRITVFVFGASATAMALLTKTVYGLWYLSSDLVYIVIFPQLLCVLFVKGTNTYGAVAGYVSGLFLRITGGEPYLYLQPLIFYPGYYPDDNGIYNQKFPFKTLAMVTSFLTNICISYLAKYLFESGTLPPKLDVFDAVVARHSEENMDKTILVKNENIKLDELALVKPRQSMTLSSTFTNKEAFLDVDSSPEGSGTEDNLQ

Take `Cc1ccccc1OCc1n(CC(=O)OC2CC(C)CCC2C(C)C)c2ccccc2[n+]1C` (stereo not given): the outcome was inactive.
On to `CCOC(=O)c1c[nH]c2nc(C)ccc2c1=O`, for which the outcome was inactive.
The result for `O=C1CCC(C(=O)N(Cc2cccs2)C2(C(=O)NC3CCCCC3)CCCCC2)N1` (stereo not given) reads “inactive”.
Take `CCC(=O)N1CCN(c2ccccc2NC(=O)c2ccc([N+](=O)[O-])o2)CC1`: the outcome was inactive.
The result for `O=C1CCN(Cc2ccccc2)CCN1[C@H](COc1ccccc1)Cc1ccccc1` reads “inactive”; that for `COC(=O)c1ccccc1NC(=O)CN1CCN(C23CC4CC(CC(C4)C2)C3)CC1`, “inactive”.
For `CCN1C(N(C)CCc2cccs2)=N[C@@H](c2ccccc2)C(C(=O)OC)=C1C` the value was “inactive”.
For `Cc1ccc(-n2c(SCCN)nnc2-c2cccc(C)c2)cc1` the value was “inactive”.
As to `CCN1C(=NCc2ccccc2)N[C@@H](c2ccccc2)[C@H](C(=O)OC)[C@H]1C`, the outcome was inactive.
The result for `N=c1c2c(n(Cc3ccc(Cl)c(Cl)c3)c3c1CCC3)CCCC2` reads “inactive”; that for `CCOC(=O)c1c(NC(=O)CSc2nc3ccccc3o2)sc(C(C)=O)c1C`, “inactive”.
As for `Cc1ccnc2nc(C(=O)Nc3nccs3)nn12`, the result was inactive.
In the case of `CCC(C)c1ccccc1N1CC(C(=O)Nc2ccccc2N2CCCC2)CC1=O` (stereo not given), the result was inactive.
The result for `CCOc1ccc(S(=O)(=O)NCc2ccco2)c2ccccc12` reads “inactive”; that for `FC(F)(F)COc1nc(OCC(F)(F)F)nc(N2CCN(c3ccccc3)CC2)n1`, “inactive”.
For `CC(C)(C)n1nnnc1C(c1cccnc1)N1CCN(c2cccc(C(F)(F)F)c2)CC1` (stereo not given) the value was “inactive”; for `COc1cccc(C(c2nnnn2CCc2ccccc2)N2CCN(c3ccccc3)CC2)c1OC` (stereo not given), “inactive”; for `COc1ccc(-c2csc3nc(C)nc(N4CCCCC4)c23)cc1OC`, “inactive”.
The result for `Cc1cccc(Oc2nc(CN3CCOCC3)nc3sc4c(c23)CCCC4)c1` reads “inactive”.
Take `CN1CCN(CCCn2cnc3c(=O)oc4ccccc4c32)CC1`: the outcome was inactive.
For `CCN1CCc2nc(NC(=O)C(c3ccccc3)c3ccccc3)sc2C1`, the outcome was inactive.
For `O=C(NC1CCCC1)C(c1ccsc1)N(Cc1ccco1)C(=O)Cc1cccs1` (stereo not given), the outcome was inactive.
In the case of `COc1ccc(C(=O)c2coc3ccc(O)c(CN4CCOCC4)c23)cc1`, the outcome was inactive.
The result for `O=c1c2ccccc2nc2n1C(CSCc1ccc(Cl)cc1)CS2` (stereo not given) reads “inactive”.
Take `CCOC(=O)C1(CC2CC2)CCN(Cc2cn[nH]c2-c2cccc(F)c2)CC1`: the result was inactive.
The result for `COc1ccc(C(C)=O)cc1CSc1nc2ccccc2c(=O)n1-c1ccccc1C` reads “inactive”.
For `CC(=O)N1CCN(c2ccccc2NC(=O)COc2cc(C)ccc2C(C)C)CC1` the value was “inactive”; for `CC(C)CN(C(=O)CSc1nnc(-c2cccs2)n1N)c1c(N)n(Cc2ccccc2)c(=O)[nH]c1=O`, “inactive”.
For `CC(C)CCOC(=O)/C(=C/c1ccco1)NC(=O)/C=C/c1ccccc1` the value was “inactive”; for `CCOC(=O)c1c(CSc2ccsc2)n(C)c2cc(Br)c(O)c(CN(C)C)c12`, “inactive”.
As to `CCc1ccc(OCC(=O)N/N=C/c2cc([N+](=O)[O-])ccc2N2CCOCC2)cc1`, the result was inactive.
The result for `COc1ccc(-c2c(-c3cc(OC)c(OC)c(OC)c3)noc2C)cn1` reads “inactive”; that for `Cc1ccc(Cl)cc1N1CCN(C(=O)C2CCC(=O)N(C3CCCCCC3)C2)CC1` (stereo not given), “inactive”.
For `NCCCC[C@H]1CN=C(N)N1CCCCC1CCCCC1` the value was “inactive”.
For `CCOC(=O)c1sc2nc(SCC#N)n(CCCN3CCCC3=O)c(=O)c2c1C` the value was “inactive”; for `COc1ccc(-c2noc(CSc3nc4ccccc4c(=O)n3-c3ccccc3)n2)cc1OC`, “inactive”.
In the case of `CCC(C)(C)C1CCc2nc3ccccc3c(C(=O)OC(C)C(=O)Nc3c(C)n(C)n(-c4ccccc4)c3=O)c2C1` (stereo not given), the outcome was inactive.
`O=C(NCC(c1ccco1)N1CCCC1)c1ccccc1Sc1ccc(C(F)(F)F)cc1[N+](=O)[O-]` (stereo not given): the result was inactive.
For `CC(C)(C)N(NC(=O)c1ccccc1)C(=O)c1cccc(C(=O)N(NC(=O)c2ccccc2)C(C)(C)C)c1`, the outcome was inactive.
For `CCOC(=O)C[C@H]1c2ccccc2S(=O)(=O)N1Cc1cccc(C(F)(F)F)c1` the value was “inactive”.
